WRN inhibitor: WRN helicase (human) inhibition | Q14191 | Potency, µM (highest dose often 114 µM), for inactives: top-dose activity change, negative = inhibition, actives largely listed as inhibitors | WRN helicase unwinding, fluorescent forked duplex, kinetic | actives 0.46% (n = 360,000) | AID 651768; also: nearly all actives have a fitted effect of over 55% in size
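Primary qHTS, 1536-well format. 20 nM WRN + compound, 15 min RT; start with 100 nM forked fluorophore/quencher duplex, 2 mM ATP (final); kinetic read ex 525/em 598 nm.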
RECQ1 helicase: inhibitors of human RECQ1 DNA helicase | actives 0.54% (n = 240,000) | P46063 | Potency, µM (top dose mostly 57.3 µM), inactives show top-dose activity, negative = inhibition, most hits filed as inhibitors | RECQ1 DNA unwinding, red fluorescence kinetic read;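 also: plate controls were vehicle for no effect and no enzyme for full effect; nearly all actives have a fitted effect of over 30% in size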
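50 nM RECQ1T1 preincubated 15 min with compound in Tris pH 8.0 buffer with MgCl2, DTT, Tween-20 and 2.5 ug/ml poly(dI-dC); started with 200 nM TAMRA/BHQ-2 forked duplex and 2 mM ATP. Unwinding read as fluorescence (525/598 nm), two reads 2 h apart.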
BLM inh: inhibitors of human Bloom syndrome helicase BLM. P54132. recombinant BLM DNA unwinding, fluorescence dequenching. Potency, µM (doses to about 56.1 µM), for the others: at the highest dose activity change, negative = inhibition, actives largely listed as inhibitors. actives 0.2% (n = 350,000);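 also: plate controls were vehicle for no effect and no enzyme for full effect; nearly all actives have a fitted effect of over 35% in size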
L3MBTL1 inh: L3MBTL1 (human) inhibition. AlphaScreen L3MBTL1–H3K9me1 peptide binding. Potency, µM (highest dose often 57.1 µM), without a hit: at the highest dose activity, negative = inhibition, usual class: inhibitors. actives 0.66% (n = 230,000); also: nearly all actives have a fitted effect of over 60% in size
Target sequence (Q9Y468 whole entry, looked up): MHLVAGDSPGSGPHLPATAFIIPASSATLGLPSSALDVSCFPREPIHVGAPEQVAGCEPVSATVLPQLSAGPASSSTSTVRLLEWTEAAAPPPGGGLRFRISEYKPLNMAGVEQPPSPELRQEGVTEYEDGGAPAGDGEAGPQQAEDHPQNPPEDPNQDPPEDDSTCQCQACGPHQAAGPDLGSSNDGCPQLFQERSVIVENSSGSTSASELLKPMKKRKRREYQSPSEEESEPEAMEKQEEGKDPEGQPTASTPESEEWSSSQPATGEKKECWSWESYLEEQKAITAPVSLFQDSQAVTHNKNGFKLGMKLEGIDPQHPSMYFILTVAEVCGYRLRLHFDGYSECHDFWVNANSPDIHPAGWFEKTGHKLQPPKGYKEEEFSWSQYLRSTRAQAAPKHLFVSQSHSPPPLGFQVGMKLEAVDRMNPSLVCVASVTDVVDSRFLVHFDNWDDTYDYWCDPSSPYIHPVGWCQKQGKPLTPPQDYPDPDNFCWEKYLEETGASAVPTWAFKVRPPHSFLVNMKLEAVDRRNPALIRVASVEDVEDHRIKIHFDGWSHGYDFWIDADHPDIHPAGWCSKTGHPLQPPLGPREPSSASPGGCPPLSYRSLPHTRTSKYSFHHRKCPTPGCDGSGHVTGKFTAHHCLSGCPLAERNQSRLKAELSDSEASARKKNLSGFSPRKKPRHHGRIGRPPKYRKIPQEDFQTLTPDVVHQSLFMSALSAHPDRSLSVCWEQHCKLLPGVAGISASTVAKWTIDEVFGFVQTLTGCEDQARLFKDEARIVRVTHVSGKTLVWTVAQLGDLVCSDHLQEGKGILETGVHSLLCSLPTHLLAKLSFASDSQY
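Read-out is AlphaScreen signal from streptavidin donor and nickel chelate acceptor beads (10 ug/mL final each) bridging L3MBTL1 (50 nM) and biotinylated K9-monomethylated H3(1-15) peptide (75 nM), after 30 min compound exposure at room temperature.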
FEN1 inhibitor: inhibitors of human flap endonuclease 1; AID 588795; Potency, µM (highest dose often 114 µM), for inactives: top-dose activity change, negative = inhibition, most hits filed as inhibitors; actives 0.35% (n = 390,000); P39748; Recombinant FEN1 flap cleavage, fluorescence, 15 min; also: nearly all actives have a fitted effect of over 65% in size
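FEN1 at 10 nM, compound pretreatment for 15 min (room temperature), 50 nM final substrate to initiate; endpoint reads at 0 and 15 min; DMSO-only plates used as vehicle background.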
* marks the source's active call; other numbers are inactive results; i = inactive; ? = inconclusive; · = not tested or not shown; ! = not confirmed by another sample; [ ] = remark or other dose. Only some compounds are listed: those with a hit (about 0.99% of all), similar ones and a draw of the others. Calls follow the shape of the dose curve; as a rule, active = well fitted curve in the direction sought with a large enough effect; inconclusive = small, poorly fitted or top-dose-only effect, or another doubt; inactive = no such curve, though single readings can be large; an effect the other way counts as inactive or inconclusive. Unless noted, % is scaled to controls: 0 for no effect and ±100 for the full control effect; potency is read from the fitted curve at half-maximal effect.

SMILES	WRN inhibitor	RECQ1 helicase	BLM inh	L3MBTL1 inh	FEN1 inhibitor
CS[C@@H]1SC[C@H]2C(=O)N(C)C(C(C)C)C(=O)OC[C@@H](NC(=O)c3cnc4ccccc4n3)C(=O)N[C@@H](C)C(=O)N(C)[C@H]1C(=O)N(C)C(C(C)C)C(=O)OC[C@@H](NC(=O)c1cnc3ccccc3n1)C(=O)N[C@@H](C)C(=O)N2C (some centres undefined)	·	10µM*	26%	·	·
COc1cc(OC)c(NC(=O)CCCn2nc(C)c3sc4ccccc4c3c2=O)cc1Cl	·	·	3%	·	35µM*
O=C(O)c1ccc2c(c1)C1C=CCC1C(c1ccncc1)N2 (centres undefined)	5%	i	-3%	·	13%
O=C(NCc1ccccc1)C(c1ccccc1)N(Cc1cccs1)C(=O)c1cnccn1 (centres undefined)	1%	i	-2%	9%	-15%
O=C1C2C(C(=O)N1/N=C/c1cc([N+](=O)[O-])c(O)cc1O)C1C=CC2C12CC2 (centres undefined)	?	?	-9%	32µM*	-32%
COc1ccc(-c2nnc(Nc3ccc(S(=O)(=O)Nc4nccs4)cc3)c3ccccc23)cc1	50µM*	?	?	·	?
Cc1cccc(NC(=O)CC2SC(=O)N(c3ccccc3)C2=O)c1 (centres undefined)	100µM*	-10%	0%	·	1%
c1ccc(CCNc2ccnc3cc4ccccc4cc23)cc1	-19%	10%	156%	·	50µM*
CC1(C)C2CCC(C2)C1(C)N=C1OC(CCl)CS1 (centres undefined)	0%	1%	4.5µM*	18%	12%
O=C(O)c1ccc(/C=N/NC(=O)c2cc3ccccc3cc2O)cc1	?	·	·	32µM*	?
CN(C)CCOc1nc(-c2ccccc2)nc2c1oc1ccccc12	12%[57.1 µM]	5%	156%	-2%	50µM*
COc1ccc(Cl)cc1C(=O)N/N=C/c1ccc(N2CCOCC2)cc1	3%	i	-14%	4%[11.4 µM]	6%
CCNc1ncc2ncc(=O)n(CCOC)c2n1	·	i	-8%	·	·
CCCCC(=O)N1CCN(c2nc3ccc(Br)cc3s2)CC1	3%	·	-3%	·	7%
Cc1ccc(Cl)cc1N1CCN(c2ncnc3c2nc2n3CCCCC2)CC1	·	·	-10%	·	-20%
[O-][n+]1onc2c1CCC(=N/O)/C2=N\Nc1ccccc1	·	?	32µM*	?	·
CNc1cccccc1=S	-12%[11.6 µM]	?	-2%	4µM*	-10%
CCOc1ccc(C(=O)Nc2cc(NC(=O)c3ccco3)ccc2OC)cc1Br	·	·	0%	·	29%
O=C(c1coc(=O)c(Br)c1)N1CCOCC1	?	-9%	1%	14µM*	-11%
CCOC(=O)C(=N/O)/C(C)=N/NC(=O)C(=O)Nc1cc(Cl)ccc1Cl	-4%	-5%	0%	25µM*	2%
CCOC(=O)CC1(NC(=O)C2CCC(=O)N(C3CC3)C2)CCCCC1 (centres undefined)	12%	·	0%	·	4%
O=C(Cc1cccc2ccccc12)N/N=C/c1ccc(OC(=O)/C=C/c2ccco2)cc1	-5%[57.1 µM]	-7%	-8%	25µM*	-10%
Nc1c(N=Nc2ccc([N+](=O)[O-])cc2)c(S(=O)(=O)O)cc2cc(S(=O)(=O)O)c(/C=C/c3ccccc3)c(O)c12	·	·	·	·	11µM*
Cc1ccc(NC(=O)c2cc3ccccc3oc2=N)cc1	-3%	·	-1%	·	5%
COC/C=C/C1=CC2=CC(=O)C(C)(OC(=O)c3ccc(Cl)nc3)C(=O)C2=CO1 (centres undefined)	·	32µM*	-11%	·	·
SMILES	WRN inhibitor	RECQ1 helicase	BLM inh	L3MBTL1 inh	FEN1 inhibitor
C=CCNC(=S)NNC(=O)CC12CC3CC(CC(C3)C1)C2	4%	9%	-4%	10%	-1%
COc1cc(NCCCCCCN)c2ncccc2c1OC	50µM*	·	·	·	?
COCCCNC(=O)/C=C/c1ccc(Cl)cc1Cl	1%	-13%	3%	10%	-20%
CCOc1ccc(NC(=O)Nc2ccc3c(c2)CCC3)cc1	1%	·	0%	·	-1%
COC(=O)N[C@H](C[N+](=O)[O-])C(C)(C)C	·	i	5%	·	·
CCCC1=Nc2cc(C(=O)NCCc3ccccc3)ccc2Sc2ccc(C)cc21	·	·	-7%	·	79µM*
CCCCCNc1c(C(=O)OCC)c(=O)[nH]c2ccccc12	7%	-6%	0%	5%	2%
C/C=C/C=C\C(=O)Nc1cccc(C2=NOC3(C2)C[C@H](C(N)=O)N(C(=O)CC#N)C3)c1 (some centres undefined)	45µM*	?	-25%	·	?
COc1cccc2cc(C(=O)Nc3ccc(F)c(F)c3)c(=O)oc12	·	·	0%	·	1%
COc1cc2ccc(=O)oc2c(O)c1O	-14%	-4%	-3%	·	8.9µM*
CN(C)c1ccc(/C=C/c2ccnc3ccc4ccccc4c23)cc1	·	·	·	·	11µM*
COc1cccc(/C=C2/CN(C)CC3=C2OC(N)=C(C#N)C3c2cccc(OC)c2)c1 (centres undefined)	79µM*	-5%	-7%	-7%	?
O=C(Nc1ccc(S(=O)(=O)Nc2nccs2)cc1)c1nn(-c2ccc(F)cc2)ccc1=O	50µM*	·	-27%	·	?
O=C(N/N=C/c1cccc2cccnc12)c1ccccc1O	-4%	-1%	-5%	6.3µM*	16%
CN(C)c1ccc(C=c2c3ccccc3n3c2cc(-c2ccc(Cl)cc2)[n+]3C)cc1	28µM*	·	·	·	22µM*
O=C(CN1C(=O)/C(=C/c2cccc(Br)c2)SC1=S)NCCCN1CCOCC1	79µM*	·	-3%	·	-17%
COc1cc(/C=C/c2ccc3ccccc3[n+]2C)cc(OC)c1OC	·	·	·	·	-8%
COc1ccc(-c2nc(N/N=C(\C)c3ccc(O)cc3)c3ccccc3n2)cc1	-15%	i	2%	?	-22%
Cc1ccc(NC(=O)N2CCC(N3CCN(Cc4ccccc4)C(=O)C3=O)CC2)cc1Cl	·	·	0%	·	-7%
Cc1ccsc1CNn1cnnc1SCc1ccc(Cl)cc1	-13%	-10%	0%	7%	8%
Cc1nc2c(=O)[nH]c(=S)[nH]c2[nH]c1=O	20µM*	·	·	·	28µM*
Cc1cc(NCCCCCCCNc2cc(C)nc3cc([N+](=O)[O-])ccc23)c2ccc([N+](=O)[O-])cc2n1	?	·	·	·	45µM*
Cc1[nH][nH]c(=O)c1C(c1ccc(-c2ccc(F)cc2)o1)c1c(C)[nH][nH]c1=O	11%	7%	-22%	?	0%
